Measured values reported in PubChem BioAssay.
Active and inactive are the calls of the source. Unless noted, how the calls were made is not given here.

Assays:
[1] = resazurin metabolic signal in HepG2 cells – cell-based, resazurin fluorescence, 24 h, PK04 Diversity Set, profiling panel (AID 1172); conditions: HepG2 viability, higher = more signal
[2] = budding yeast growth changes without added modifier – OD600, strain BY4716, 24 h, basal condition, primary screen (AID 1173); conditions: S. cerevisiae BY4716 growth, OD600, 24 h; higher = more signal, called active from +8 up or from −8 down
[3] = viability profiling in MM1S myeloma cells – cell-based, resazurin fluorescence, basal, 24 h, PK04 Diversity Set, profiling panel (AID 1174); conditions: higher = more signal, called active from +8 up or from −8 down;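 further: MM1S multiple myeloma cell line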
[4] = target: Dihydroorotate dehydrogenase (quinone), mitochondrial (Plasmodium falciparum (isolate 3D7)) (UniProt Q08210); assay: inhibition of P. falciparum DHODH – biochemical, C-terminal His tag, absorbance 600 nm, primary screen (AID 1175); conditions: PfDHODH enzyme, DCIP absorbance 600 nm; higher = more signal, called active from +8 up or from −8 down;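 further: recombinant parasite enzyme with a five histidine tag at its C terminus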
[5] = inhibition of PAO1 biofilm formation – strain PAO1, LB-PBS medium, absorbance 600 nm, primary screen (AID 1176); conditions: P. aeruginosa PAO1 growth/biofilm, A600, 12 h; higher = more signal
[6] = growth modulation of vineyard yeast isolate – strain RM11-1a, OD600, basal, 24 h, primary screen (AID 1177);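 further: cultures grown under basal conditions with no added stressor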; conditions: S. cerevisiae RM11-1a growth, OD600, 24 h; higher = more signal, called active from +8 up or from −8 down
[7] = growth of efflux-deficient E. coli DRC39 – strain DRC39, OD650, 24 h, E. coli filamentation inducers, primary screen (AID 1178);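 further: growth measured as culture turbidity by optical density at 650 nm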; conditions: E. coli DRC39 acrAB, higher = more signal, called active from +8 up or from −8 down
[8] = growth of efflux-deficient E. coli DRC39 – strain DRC39, OD650, 48 h, E. coli filamentation inducers, primary screen (AID 1179);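 further: screen aims at cell division blockers that make cells filament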; conditions: E. coli DRC39 delta-acrAB growth, higher = more signal, called active from +8 up or from −8 down
[9] = viability profiling in RPMI8226 myeloma cells – cell-based, resazurin fluorescence, basal, 24 h, PK04 Diversity Set, profiling panel (AID 1180); conditions: higher = more signal;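 further: RPMI8826 multiple myeloma cell line at 5000 cells per well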
[10] = target: E3 ubiquitin-protein ligase XIAP (Homo sapiens) (UniProt P98170); assay: small molecules binding XIAP protein – biophysical, small-molecule microarray, fluorescence 635 nm, primary screen (AID 1181); conditions: higher = more signal;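 further: score merges 667 nm emission and signal to noise over triplicate slides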
[11] = test system: XIP peptide (Xip251-270) binding; assay: XIP fragment 251-270 binding compounds – biochemical, small-molecule microarray, fluorescence 635/667 nm, 0.1 µg/mL protein, primary screen (AID 1182); conditions: fluorescent protein binding, 635 nm, higher = more signal, called active from +8 up or from −8 down
XIP peptide (Xip251-270) = assay: compounds binding XIP fragment 251-270 – biochemical, small-molecule microarray, fluorescence 635/667 nm, 0.5 µg/mL protein, primary screen (AID 1183); conditions: fluorescence 635 nm, higher = more signal
[12] = blood-stage malaria parasite viability loss – strain 3D7, DAPI fluorescence, 100 nL, primary screen (AID 1184);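 further: parasites grown inside human red blood cells in medium with human serum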; conditions: P. falciparum 3D7 growth, 3 d, higher = more signal
[13] = target: Homeobox protein Hox-A13 (Mus musculus) (UniProt Q62424); assay: disruptors of Hoxa13 oligonucleotide interaction – biochemical, fluorescence polarization, labeled oligonucleotide, primary screen (AID 1185); conditions: Hoxa13:DNA binding, 15 min, higher = more signal, called active from +8 up or from −8 down
[14] = blockers of DNA damage checkpoint Chk1 activation – imaging, HeLa, hydroxyurea, phospho-Chk1 antibody, percent positive cells, primary screen (AID 1186); conditions: hydroxyurea-induced phospho-Chk1 immunofluorescence imaging, higher = more signal
[15] = blockers of DNA damage checkpoint Chk1 activation – imaging, HeLa, hydroxyurea, phospho-Chk1 nuclear intensity, primary screen (AID 1187); conditions: hydroxyurea-induced phospho-Chk1 immunofluorescence imaging, higher = more signal

E3 ubiquitin-protein ligase XIAP (Homo sapiens), sequence (P98170 whole entry, looked up, the tested form may be a part): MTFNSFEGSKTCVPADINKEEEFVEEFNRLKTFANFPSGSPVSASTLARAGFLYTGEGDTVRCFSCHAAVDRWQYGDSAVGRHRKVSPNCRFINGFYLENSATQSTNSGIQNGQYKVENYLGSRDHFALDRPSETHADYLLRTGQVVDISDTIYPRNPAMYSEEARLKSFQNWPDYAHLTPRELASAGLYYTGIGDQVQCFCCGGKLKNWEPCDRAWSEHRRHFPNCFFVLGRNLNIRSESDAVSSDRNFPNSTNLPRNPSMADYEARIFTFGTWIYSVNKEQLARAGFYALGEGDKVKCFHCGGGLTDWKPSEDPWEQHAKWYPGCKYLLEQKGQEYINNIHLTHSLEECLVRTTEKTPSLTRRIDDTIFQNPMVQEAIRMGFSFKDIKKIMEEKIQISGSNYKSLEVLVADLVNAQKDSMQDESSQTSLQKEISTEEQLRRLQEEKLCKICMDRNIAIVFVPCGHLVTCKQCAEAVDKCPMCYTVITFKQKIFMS
Homeobox protein Hox-A13 (Mus musculus), sequence (Q62424 whole entry, looked up): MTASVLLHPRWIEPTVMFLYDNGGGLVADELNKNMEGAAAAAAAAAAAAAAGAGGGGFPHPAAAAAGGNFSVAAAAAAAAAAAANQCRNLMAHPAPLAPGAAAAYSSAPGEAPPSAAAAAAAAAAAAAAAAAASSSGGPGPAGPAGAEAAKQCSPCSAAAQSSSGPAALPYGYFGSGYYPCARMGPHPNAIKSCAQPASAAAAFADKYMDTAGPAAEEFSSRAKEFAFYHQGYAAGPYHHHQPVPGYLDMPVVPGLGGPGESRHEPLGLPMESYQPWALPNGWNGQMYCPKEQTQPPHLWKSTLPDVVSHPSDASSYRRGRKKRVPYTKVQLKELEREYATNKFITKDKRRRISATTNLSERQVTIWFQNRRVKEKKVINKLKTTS
Dihydroorotate dehydrogenase (quinone), mitochondrial (Plasmodium falciparum (isolate 3D7)), sequence (Q08210 whole entry, looked up): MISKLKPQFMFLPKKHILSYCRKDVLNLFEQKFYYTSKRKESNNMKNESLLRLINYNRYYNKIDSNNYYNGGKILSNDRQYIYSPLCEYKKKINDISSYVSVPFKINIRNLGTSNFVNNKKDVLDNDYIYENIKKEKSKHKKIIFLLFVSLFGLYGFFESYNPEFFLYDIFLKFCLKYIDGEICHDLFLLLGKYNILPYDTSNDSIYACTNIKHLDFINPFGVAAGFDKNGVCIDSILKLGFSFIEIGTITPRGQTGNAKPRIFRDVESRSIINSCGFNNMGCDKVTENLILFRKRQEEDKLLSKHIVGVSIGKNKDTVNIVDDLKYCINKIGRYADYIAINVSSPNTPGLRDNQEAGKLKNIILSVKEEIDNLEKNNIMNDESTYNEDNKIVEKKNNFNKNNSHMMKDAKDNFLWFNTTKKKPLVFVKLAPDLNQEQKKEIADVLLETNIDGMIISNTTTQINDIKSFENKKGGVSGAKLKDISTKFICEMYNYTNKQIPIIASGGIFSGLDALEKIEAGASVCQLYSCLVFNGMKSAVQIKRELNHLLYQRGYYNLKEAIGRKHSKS

Structure (SMILES)	z-score [1]	z-score [2]	z-score [3]	composite z-score [4]	z-score [5]	z-score [6]	z-score [7]	z-score [8]	z-score [9]	composite z-score [10]	composite z-score [11]	composite z-score (XIP peptide (Xip251-270))	z-score [12]	z-score [13]	z-score [14]	z-score [15]
CCOC(=O)C[C@H]1[C@H](OC(=O)c2ccccc2-c2ccccc2)[C@@H](NC(=O)Cc2ccc(OC)cc2)c2cc(OCCCO)ccc2N1C(=O)c1ccccc1	-0.532	0.728 (inactive)	-0.275 (inactive)	0.542 (inactive)	-0.0461 (inactive)	0.799 (inactive)	-0.672 (inactive)	-0.79 (inactive)	-0.155	0.123	0.277 (inactive)	0.127	-1.6	-3.88 (inactive)	0.422 (inactive)	0.137 (inactive)
C=CC[C@@]1(C(=O)NCC(O)CO)N=C(c2ccc(OCCCO)cc2)O[C@@H]1c1ccccc1N=[N+]=[N-] (some centres undefined)	0.896	-0.965 (inactive)	-0.12 (inactive)	-0.269 (inactive)	-0.0709 (inactive)	0.0157 (inactive)	1.69 (inactive)	1.29 (inactive)	-0.274	0.0049	1.06 (inactive)	0.885	-1.84	-3.62 (inactive)	-0.0138 (inactive)	0.107 (inactive)
CC(C)N1C(=O)c2ccccc2[C@@H](C(=O)NCCCN(C)C)[C@@H]1c1ccc(CO)cc1	-0.456	-0.725 (inactive)	-0.0365 (inactive)	0.465 (inactive)	-0.273 (inactive)	0.625 (inactive)	-0.315 (inactive)	-0.621 (inactive)	0.764	0.013	-0.361 (inactive)	-0.428	-1.26	-2.54 (inactive)	-0.0028 (inactive)	-0.321 (inactive)
CCN(CC)c1ccc(N2CC=CC34O[C@@H]5/C=C\CCCOC(=O)C5[C@H]3C(=O)N(C(CO)C(C)C)[C@@H]4C2=O)cc1 (some centres undefined)	-0.211	0.282 (inactive)	-0.2 (inactive)	-0.952 (inactive)	-0.36 (inactive)	0.831 (inactive)	-0.0034 (inactive)	0.0801 (inactive)	-0.0389	0.336	1.05 (inactive)	0.559	0.604	-6.07 (inactive)	0.169 (inactive)	-0.0477 (inactive)
